Holding throughout (assay): NCI-60 one-dose screen, 48 h (100 = growth as untreated, 0 = no growth, -100 = all killed)
What all share (details): 10 µM

In assay [1] the test system is SN12C renal.
Assay [2] relates to UO-31 renal.
For assay [3], the system named is TK-10 renal.
Assay [4] relates to ACHN renal.
The test system of assay [5] is CAKI-1 renal.
Assay [6] deals with A498 renal.
Assay [7] concerns CCRF-CEM leukemia.
The subject of assay [8] is MOLT-4 leukemia.
Assay [9] deals with SR leukemia.

Compounds without any hit were thinned out: in the full panel of roughly 83,000, 20% have a hit.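 Each cell line was grown in a 96-well plate and treated with one concentration of compound for 48 hours. Values below 10 were considered active.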 Values without a mark were called inactive. The source made the active and inactive calls.

In the case of `CCC(=O)N1C/C(=C/c2ccc(Br)cc2)C(=O)/C(=C/c2ccc(Br)cc2)C1`, the growth in assay [1] is -48.8% (active); in [2] it was -95.9% (active); in [3] it was -31.2% (active); in [4] it was -54.9% (active); in assay [5], -25.9% (active); in [6] it was -66.4% (active). The growth in assay [7] is -12% (active); in assay [8], -15.1% (active); in assay [9], -35.6% (active).
As for `COc1ccc2c(c1)O/C(=C\c1ccc([N+](=O)[O-])o1)C2=O`, the growth is 6.92% (active) in [1]; -73.5% (active) in assay [2]; -33.7% (active) in assay [3]; 6.05% (active) in assay [4]; -2.99% (active) in assay [5]; 56.6% in [6]. The growth was 0.117% (active) in [7], -0.0457% (active) in assay [8] and 7.61% (active) in [9].
In the case of `O=c1cc(-c2ccccc2)[nH]n1-c1nc2ccccc2[nH]1`, the growth in [1] is 49.5%; in [2], 38.4%; in assay [3] it was 63.1%; in assay [4], 37.2%; in assay [5], 45.9%; in [6], 1.96% (active). The growth in assay [7] was 11.9%; in [8], -18.6% (active); in assay [9] it was 39.3%.
Turning to `COc1cc(-c2cc(/C=C3\C(=O)Nc4ccccc43)[nH]n2)cc(OC)c1OC`, the growth in assay [1] was 53.7%; in [2] it was 37.2%; in [3], 68.1%; in [4] it was 51.1%; in assay [5], 25.4%; in assay [6], 46.5%. For the same compound, the growth in assay [7] was 22.3%; in assay [8], 6.03% (active); in assay [9], 34.1%.
On to `C#Cc1ccc(-n2c(/C=C/c3ccc4ccccc4c3)nc3ncccc3c2=O)cc1`, for which the growth was 28.9% in [1]; 13.7% in assay [2]; 21.4% in assay [3]; 23.1% in [4]; 13% in assay [5]; -2.88% (active) in assay [6]. The growth in [7] was 2.66% (active); in assay [8] it was 4.88% (active); in assay [9], 4.43% (active).
For the compound `CCCCCCCNc1nc(C=O)ncc1-c1ccc(C(F)(F)F)cc1`, the growth in [1] was 101%; in [2], 63.1%; in [3], 97%; in [4] it was 104%; in assay [5] it was 98.4%; in assay [6], 86.2%. Besides, the growth in assay [7] is 83.9%; in [8] it was 86.5%; in assay [9] it was -2.53% (active).
Consider `CC(C)(C#N)Nc1ccccc1`, for which the growth in assay [1] is 98.8%; in [2], 103%; in assay [3], 115%; in assay [4], 97.8%; in assay [5], 83.5%; in assay [6], 103%. For the same compound, the growth in assay [7] is 97.1%; in assay [8], 102%; in assay [9], 116%.
In the case of `CCCC#CCN(CC)CC`, the growth in [1] is 95.8%; in [2] it was 83.5%; in assay [3] it was 99.2%; in assay [4], 106%; in assay [5], 88.2%; in [6] it was 105%. Besides, the figures for the growth in assay [7], in assay [8] and in [9] were 95%, 109% and 101%, respectively.
As for `N=C(N)c1ccc(-c2ccc(-c3ccco3)o2)cc1`, the growth in assay [1] was 69.3%; in [2], 55%; in [3] it was 109%; in [4], 79.4%; in [5] it was 54.5%; in [6], 33.3%. In addition, the growth in assay [7] is 60.7%; in [8] it was 31.3%; in [9], -17.8% (active).
For `COc1ccc(Cn2c(C(N)=O)cc3c2-c2nc(N)ncc2CCC3)cc1`, the growth was 106% in [1]; 82.6% in [2]; 108% in assay [3]; 97.1% in assay [4]; 105% in [5]; 76.2% in assay [6]. The growth is 95.8% in assay [7], 108% in assay [8] and 108% in assay [9].
With `O=[N+]([O-])c1ccc(Oc2cc(Cl)c(Cl)cc2Cl)c(C(F)(F)F)c1`, the growth in [1] is 103%; in [2], 80.2%; in assay [3], 115%; in assay [4], 96.8%; in [5] it was 92.3%; in assay [6], 90.5%. In addition, the results for the growth in assay [7], in [8] and in assay [9] were 93.5%, 87.5% and 100%, respectively.
Take `Cc1ccc(C)c(C(O)(c2cc(C)ccc2C)C2(O)CCCCC2)c1`: the growth in [1] is 96.8%; in assay [2], 87.7%; in assay [3], 89.8%; in [4], 89%; in assay [5] it was 80.5%; in [6] it was 94.5%. Also, the growth in [7] is 94.3%; in assay [8] it was 71.5%; in [9] it was 85.1%.
For `O=S(=O)(NCCNc1nccc(-c2c(-c3ccc(F)cc3)nc3sccn23)n1)c1ccc2ccccc2c1`, the growth in assay [1] is 80.7%; in assay [2], 43.4%; in [3], 83.7%; in assay [4], 56.6%; in assay [5], 68.5%; in [6], 79.5%. Besides, the growth is 61.7% in assay [7], 54% in assay [8] and 46.6% in [9].
As for `COc1ccc2c(c1)O/C(=C\c1ncc([N+](=O)[O-])n1C)C2=O`, the growth was -8.55% (active) in [1]; -39.2% (active) in assay [2]; -27.3% (active) in assay [3]; 0.77% (active) in assay [4]; -26.7% (active) in assay [5]; -77.7% (active) in assay [6]. Also, the growth in [7] was 4.88% (active); in [8], 2.86% (active); in [9], 7.55% (active).
Regarding `COc1ccc(-c2nn(-c3cccc(NC(=O)c4ccc5c(c4)OCCO5)c3)cc2-c2ccncc2)cc1Cl`, the growth in assay [1] was 51.6%; in assay [2] it was 16%; in [3] it was 36.2%; in assay [4] it was 41.4%; in assay [5], 15%; in assay [6], -19.3% (active). In addition, the figures for the growth in assay [7], in assay [8] and in [9] were 7.54% (active), 11.3% and -9.34% (active), respectively.
Consider `Cc1ccc(C(=O)N2C/C(=C/c3ccccc3)C(=O)/C(=C/c3ccccc3)C2)cc1`, for which the growth in [1] is 79.5%; in [2], 56.6%; in [3] it was 96.7%; in assay [4], 72.6%; in assay [5], 63.2%; in assay [6] it was 71.7%. Further, the growth in assay [7] is 23.3%; in [8], 32.6%; in assay [9], -12.4% (active).
`COc1ccc(Nc2ncnc3c2c(SC)nn3-c2ccccc2)cc1`: the growth in assay [1] is 83.8%; in assay [2], 77.2%; in [3] it was 117%; in [4], 100%; in assay [5], 82.7%; in assay [6], 118%. In addition, the growth in [7] is 98.5%; in [8], 88.1%; in [9], 84.2%.
As to `COc1cc(-c2nc(Nc3nc4ccccc4s3)[nH]c(=O)c2C#N)cc(OC)c1O`, the growth in assay [1] is 102%; in assay [2], 88.1%; in [3], 112%; in [4] it was 102%; in assay [5], 113%; in assay [6], 103%. In addition, the growth in [7] was 103%; in [8], 94.7%; in [9], 108%.
Regarding `CCN(CC)CCSCCCNc1c2ccc(Cl)cc2nc2ccc(OC)cc12`, the growth was -32% (active) in assay [1]; -29.1% (active) in [2]; -4.3% (active) in assay [3]; -78.3% (active) in [4]; -22.8% (active) in assay [5]; -77.7% (active) in [6]. Further, the growth is -20.4% (active) in assay [7], -19.9% (active) in assay [8] and -19.8% (active) in assay [9].
Turning to `Nc1ccccc1NC(=O)CCCCC(=O)Nc1ccc2c(c1)/C(=C/c1ccc[nH]1)C(=O)N2`, the growth is 66.9% in assay [1]; 72.2% in assay [2]; 68.2% in assay [3]; 92.7% in [4]; 81.6% in [5]; -5.06% (active) in [6]. In addition, the growth in [7] was 50.7%; in [8], 47.7%; in [9], 62.7%.
For the compound `COc1ccc(-c2ccc(-c3ccc(C(=N)N)cn3)o2)cc1`, the growth in assay [1] is 74.9%; in [2] it was 30.7%; in [3], 117%; in [4], 80.6%; in assay [5] it was 75.1%; in assay [6], 59.4%. In addition, the growth is 74.3% in [7], 52.7% in [8] and 10.3% in assay [9].
With `COc1cc(-c2nn3c(/C=C4/C(=O)Nc5ccccc54)c(-c4ccc(C)cc4)nc3s2)cc(OC)c1OC`, the growth in assay [1] was 73.2%; in assay [2] it was 73.1%; in assay [3] it was -18.7% (active); in [4] it was 81.1%; in assay [5], 64.6%; in [6], 98.9%. The growth in assay [7] was 67.4%; in [8], 47.8%; in [9] it was 26.5%.
On to `COc1cccc(Cn2c(-c3nonc3N)nc3ccccc32)c1`, for which the growth in [1] was 43.8%; in assay [2] it was 33.2%; in assay [3], 31.7%; in assay [4], 46.6%; in [5] it was 20.5%; in assay [6], -19.3% (active). In addition, the growth in assay [7] is 9.82% (active); in assay [8] it was 25.6%; in assay [9], -5.32% (active).
`COc1ccc(-c2nn(-c3cccc(NC(=O)c4cc(C(F)(F)F)cc(C(F)(F)F)c4)c3)cc2-c2ccncc2)cc1Cl`: the growth is 78.1% in assay [1]; 43% in assay [2]; 85.5% in assay [3]; 66.2% in assay [4]; 50.1% in assay [5]; 39.7% in assay [6]. In addition, the values for the growth in assay [7], in assay [8] and in [9] were 64.4%, 69.5% and 36.3%, respectively.
For `COc1cccc(C(=O)Nc2ccc(CN3CCc4nc5cc(OC)c(OC)cc5cc43)cc2)c1`, the growth in [1] was 54.1%; in assay [2], 27.5%; in assay [3], 42.4%; in assay [4], 36.9%; in [5], 21.7%; in assay [6], 20.5%. Moreover, the growth was 28.7% in assay [7], 25.7% in [8] and 24.1% in assay [9].
Regarding `Cc1ccc(C(=O)N2C/C(=C/c3ccc(F)cc3)C(=O)/C(=C/c3ccc(F)cc3)C2)cc1`, the growth in [1] is 92.4%; in [2] it was 64.3%; in assay [3], 102%; in assay [4], 103%; in assay [5], 81.3%; in [6] it was 93.5%. Further, the values for the growth in assay [7], in assay [8] and in assay [9] were 63.1%, 71.6% and 20.4%, respectively.
For the compound `Nc1c(C(=O)Nc2ccccc2)sc2nc3c(cc12)C(O)CCC3` (stereo unspecified), the growth in [1] is 39.6%; in assay [2] it was 49.4%; in assay [3] it was 69.8%; in assay [4], 48.2%; in assay [5] it was 41.4%; in assay [6] it was -10.1% (active). Besides, the growth in assay [7] is 14.2%; in assay [8], 11.9%; in assay [9], 7.36% (active).
`O=S(=O)(NCCCNc1nccc(-c2c(-c3ccc(F)cc3)nc3sccn23)n1)c1ccc2ccccc2c1`: the growth was 49.2% in assay [1]; 13.1% in assay [2]; 35.4% in assay [3]; 39% in [4]; 33.2% in [5]; 62.4% in assay [6]. Moreover, the growth in assay [7] is 28.3%; in assay [8], 35%; in assay [9] it was 28.5%.
As to `O=C(Nc1ccc(CN2CCc3nc4cc(O)c(O)cc4cc32)cc1)c1ccc(Cl)c(Cl)c1`, the growth in assay [1] is 97.4%; in [2], 88.9%; in assay [3], 122%; in assay [4], 98.2%; in assay [5], 96.4%; in [6], 103%. In addition, the growth in assay [7] was 78%; in assay [8] it was 106%; in assay [9], 94.5%.

Source of the values: PubChem BioAssay (NCI).
